# Inconclusive results are not listed. The source made the active and inactive calls. How the source made its calls: active means hit-call score of the fitted dose curve at least 0.9, where 1 is the maximum; inconclusive means response in the unintended direction; inactive means score below 0.9.
# Assay: ACEA_ER_80hr: ACEA Biosciences xCELLigence Real-Time Cell Analysis on Estrogen Receptor Agonism for Proliferation (AID 2282667)
# Conditions: T47D proliferation, impedance (xCELLigence), 80 h
# Method in brief: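 Real-time impedance growth kinetics of human T-47D breast cells read 80 h after dosing, gain-of-signal fitted relative to DMSO. Compounds: 1:4 serial series, top final concentration 100 uM, n = 2.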
SMILES,outcome,AC50
CC(=O)CCc1ccc2c(c1)OCO2,inactive,
OCC(F)(F)OC(F)(F)C(F)(F)OC(F)(F)CO,,20200 nM (active)
CCCCC(CC)COP(=O)(Oc1ccccc1)Oc1ccccc1 (stereo not given),inactive,
CCCCOCC1CO1 (stereo not given),inactive,
N#Cc1cc([N+](=O)[O-])ccc1N,inactive,
Cc1ccc(C(=O)Cl)cc1,inactive,
CC(C)(C)c1ccccc1OP(=O)(Oc1ccccc1)Oc1ccccc1,inactive,
Oc1ccc(I)cc1,inactive,
CCOP(=O)(O)C(N)=O,inactive,
O=S1(=O)OCC2C(CO1)C1(Cl)C(Cl)=C(Cl)C2(Cl)C1(Cl)Cl (stereo not given),,21.3 nM (active)
C=CC(=O)OCC(F)(F)C(F)F,inactive,
O=C(O)C(F)(F)C(F)(F)C(=O)O,inactive,
Nc1ccc(Sc2ccc(N)cc2)cc1,inactive,
O=P(OCC(Br)CBr)(OCC(Br)CBr)OCC(Br)CBr (stereo not given),inactive,
CC(C)Nc1ccc(Nc2ccccc2)cc1,inactive,
FC(F)(F)C(F)(C(F)(F)F)C(F)(F)C(F)(F)CC1CO1 (stereo not given),inactive,
C=CC(=O)OCC(CC)(COC(=O)C=C)COC(=O)C=C,inactive,
O=c1ssc(Cl)c1Cl,inactive,
CCOP(=S)(S)OCC,inactive,
NNC(N)=S,inactive,
O=C(O)C(F)(OC(F)(F)C(F)(F)C(F)(F)F)C(F)(F)F (stereo not given),inactive,
CC(=O)c1ccc(-c2ccccc2)cc1,inactive,
CCOP(=S)(OCC)SCn1nnc2ccccc2c1=O,inactive,
O=c1[nH]c2ccccc2c(=O)o1,inactive,
O=NN1CCCC1,inactive,
COP(=O)(O)OC,inactive,
COC(N)=O,inactive,
O=S(=O)(F)C(F)(F)C(F)(F)C(F)(F)C(F)(F)C(F)(F)C(F)(F)C(F)(F)C(F)(F)F,inactive,
Cn1[nH]nnc1=S,inactive,
CC1(C)CN=C(NN=C(/C=C/c2ccc(C(F)(F)F)cc2)/C=C/c2ccc(C(F)(F)F)cc2)NC1,,56.3 nM (active)

# From PubChem BioAssay (EPA / NIEHS)
